{
  "source": "PubChem BioAssay AID624296",
  "about": "(National Center for Advancing Translational Sciences (NCATS), 2012)",
  "note": "Among all 350,000 compounds or so, about 9,900 (2.8%) were called active. About 15% were inconclusive and are not listed. Calls follow the shape of the dose curve; as a rule, active = well fitted activation curve with a large enough effect; inconclusive = small, poorly fitted or top-dose-only effect; inactive = no such curve, though single readings can be large or run the other way. Shown is part of a subset that was picked to be rich in actives. Potency is read from the fitted curve at half-maximal effect.",
  "data": [
    {"assay": "A quantitative high throughput screen for small molecules that induce DNA re-replication in MCF 10a normal breast cells; also: nearly all actives have a fitted effect of over 50% in size; as to activity, positive = re-replication: % of control where 0% means no effect.", "details": "MCF 10A DNA re-replication, Hoechst nuclear intensity, 48 h; series mostly up to 46.1 µM; activity, positive = re-replication: at the top concentration", "values": [
      {"smiles": "C=CCn1c(SCc2c(C)noc2C)nc2sc3c(c2c1=O)CCC(C)C3", "note": "(centres undefined)", "Potency": "3.66 µM (active)"},
      {"smiles": "Cc1cccc(C(=O)OCC(=O)NC(C)C2CC3CCC2C3)c1O", "note": "(centres undefined)", "activity, positive = re-replication": "-1.59% (inactive)"},
      {"smiles": "CCOc1ncccc1C(=O)Nc1ccc2c(c1)OCCO2", "activity, positive = re-replication": "-0.515% (inactive)"},
      {"smiles": "O=C(O)CSCC(=O)Nc1cccc(C(F)(F)F)c1", "activity, positive = re-replication": "0.525% (inactive)"},
      {"smiles": "Cc1ccc(S(=O)(=O)NC2CCCCCC2)cc1", "activity, positive = re-replication": "9.3% (inactive)"},
      {"smiles": "COc1ccc(N2C(=O)CNC2=S)cc1", "activity, positive = re-replication": "-1.08% (inactive)"},
      {"smiles": "COC(=O)c1sc(-c2ccc(C(C)(C)C)cc2)cc1NC(=O)/C=C/C(=O)O", "Potency": "16.4 µM (active)"},
      {"smiles": "CC(OC(=O)c1c(F)cccc1F)C(=O)NCCC1=CCCCC1", "note": "(centres undefined)", "activity, positive = re-replication": "8.71% (inactive)"},
      {"smiles": "CN(c1ccccc1)S(=O)(=O)c1ccc(C(=O)N2CCN(c3ccccc3Cl)CC2)cc1", "activity, positive = re-replication": "11.7% (inactive)"},
      {"smiles": "COc1cc(OC)cc(C(=O)NNC(=O)Cc2cccs2)c1", "activity, positive = re-replication": "6.49% (inactive)"},
      {"smiles": "Cc1ccc(NC(=O)CN(C)C(=O)c2cccc(S(=O)(=O)N3CCCC3)c2)cc1", "activity, positive = re-replication": "-4.81% (inactive)"},
      {"smiles": "Cc1ccc(NS(=O)(=O)c2ccc(N/N=C/c3ccccc3OCC(=O)O)c([N+](=O)[O-])c2)c(C)c1", "activity, positive = re-replication": "7.31% (inactive)"},
      {"smiles": "CCOC(=O)N1CCN(C(=O)c2ccc(S(=O)(=O)Nc3cccc(C(F)(F)F)c3)cc2)CC1", "activity, positive = re-replication": "31.5% (inactive)"},
      {"smiles": "CCOc1ccccc1Nc1nnc(SCC(=O)NCC2CCCO2)s1", "note": "(centres undefined)", "activity, positive = re-replication": "4.59% (inactive)"},
      {"smiles": "N=C1C(c2nc3ccccc3s2)=C(O)CN1NC(=O)c1ccc([N+](=O)[O-])cc1", "Potency": "3.66 µM (active)"},
      {"smiles": "O=C(Nc1ccccc1N1CCCCC1)c1ccc2nccnc2c1", "Potency": "20.6 µM (active)"},
      {"smiles": "O=C(COC(=O)c1ccc([N+](=O)[O-])o1)NC12CC3CC(CC(C3)C1)C2", "activity, positive = re-replication": "2.77% (inactive)"},
      {"smiles": "Cc1ccsc1C(=O)OCC(=O)NCCc1ccccc1", "activity, positive = re-replication": "6.08% (inactive)"},
      {"smiles": "O=C(OCC(=O)N1CCN(c2ccccc2)CC1)c1ccc([N+](=O)[O-])s1", "activity, positive = re-replication": "-0.635% (inactive)"},
      {"smiles": "Cc1ccccc1OCC(O)CN1CCN(c2ccccn2)CC1", "note": "(centres undefined)", "activity, positive = re-replication": "0.536% (inactive)"},
      {"smiles": "O=C(Nc1c[nH]c(=O)[nH]c1=O)OCc1ccccc1", "activity, positive = re-replication": "-0.888% (inactive)"},
      {"smiles": "COC(C[C@H](O)CC(=O)[C@@H](C)OCc1ccccc1)OC", "activity, positive = re-replication": "-5.01% (inactive)"},
      {"smiles": "O=C(OCC(=O)N1CCCCCC1)c1ccc(Br)c(S(=O)(=O)N2CCOCC2)c1", "activity, positive = re-replication": "1.89% (inactive)"},
      {"smiles": "Cc1nc(-c2ccc(F)cc2)c(CC(=O)N(C)CC(=O)Nc2c(C)cccc2C)s1", "activity, positive = re-replication": "2.01% (inactive)"},
      {"smiles": "Cn1c(=O)[nH]c2c(c(C(=O)O)nn2C)c1=O", "activity, positive = re-replication": "0.839% (inactive)"},
      {"smiles": "COc1ccc(-n2nc3c(N4CCC(C(=O)NCc5ccccc5)CC4)nnc(C)c3c2C)cc1", "activity, positive = re-replication": "4.26% (inactive)"},
      {"smiles": "CN(C)c1ccc(-n2cccc2/C=C2/SC(=Nc3ccc(F)cc3)NC2=O)cc1", "activity, positive = re-replication": "-10.2% (inactive)"},
      {"smiles": "O=C(COc1ccccc1F)Nc1nc(-c2ccccn2)cs1", "activity, positive = re-replication": "18% (inactive)"},
      {"smiles": "Cc1ccc(NS(=O)(=O)c2ccc(C(C)C)cc2)cc1S(=O)(=O)N1CCOCC1", "activity, positive = re-replication": "3.51% (inactive)"},
      {"smiles": "CC(=O)Nc1ccc(/C=N/Nc2ccc(C(=O)c3c(C)cc4ccccn34)cc2[N+](=O)[O-])cc1", "activity, positive = re-replication": "-1.8% (inactive)"},
      {"smiles": "CC(=O)Nc1ccc(S(=O)(=O)NCCC(=O)N2CCN(c3ccccc3Cl)CC2)cc1", "activity, positive = re-replication": "5.38% (inactive)"},
      {"smiles": "O=C(N[C@@H](Cc1ccccc1)C(=O)OCc1ccccc1)c1nc[nH]c1C(=O)NC1CCNCC1", "activity, positive = re-replication": "0.257% (inactive)"},
      {"smiles": "O=C(Nc1cccnc1)c1ccc(Cl)c([N+](=O)[O-])c1", "Potency": "20.6 µM (active)"},
      {"smiles": "O=C1[C@@H](c2ccccc2)[C@@H](c2ccccc2)N1c1cccnc1", "activity, positive = re-replication": "110% (inactive)"},
      {"smiles": "Cc1cccc(NC(=O)CN2CCN(C(=O)C3CCN(C(=O)/C=C/c4ccccc4)CC3)CC2)c1C", "activity, positive = re-replication": "2.04% (inactive)"},
      {"smiles": "Nc1ccc2c(c1)C(O)c1ccc(Cl)cc1-2", "note": "(centres undefined)", "activity, positive = re-replication": "7.09% (inactive)"},
      {"smiles": "COc1ccc(CNC(=O)COC(=O)C2=Cc3ccccc3OC2)cc1", "Potency": "18.4 µM (active)"},
      {"smiles": "CCOC(=O)c1c(-c2ccccc2)oc2cc(Br)c(O)c(C=O)c12", "Potency": "2.91 µM (active)"},
      {"smiles": "O=C(Cc1cccc2ccccc12)NCCC1=CCCCC1", "activity, positive = re-replication": "-2.42% (inactive)"},
      {"smiles": "CC(=O)NC12CC3CC(C1)CC(C(=O)N1CCN(S(=O)(=O)c4cccs4)CC1)(C3)C2", "activity, positive = re-replication": "5.55% (inactive)"},
      {"smiles": "CC(C)(C)c1nnc2sc(SCC(O)=C(C#N)c3nc4ccccc4[nH]3)nn2c1=O", "activity, positive = re-replication": "-7.27% (inactive)"},
      {"smiles": "S=c1[nH]nc(-c2cccnc2)n1/N=C/C(Cl)=C\\c1ccccc1", "Potency": "13 µM (active)"},
      {"smiles": "CC(C)C[C@H]1CN([C@@H](CC(C)C)CN2CCC[C@@H]2CN2C(=O)C(=O)NC[C@@H]2Cc2ccccc2)C(=O)C(=O)N1CCc1ccccc1", "activity, positive = re-replication": "17.4% (inactive)"},
      {"smiles": "CC(=O)c1c(C)oc2ccc(NS(=O)(=O)c3ccccc3)cc12", "activity, positive = re-replication": "-11.8% (inactive)"},
      {"smiles": "O=C(NCc1ccc2c(c1)OCO2)c1cc(F)c(F)cc1Cl", "activity, positive = re-replication": "-0.612% (inactive)"},
      {"smiles": "Cc1cc(NC(=O)CSc2ncc(C(F)(F)F)cc2Cl)no1", "activity, positive = re-replication": "-3.51% (inactive)"},
      {"smiles": "CCOc1ccc(N2C(=O)CSC2=NC#N)cc1", "activity, positive = re-replication": "0.981% (inactive)"},
      {"smiles": "C/C(=C\\c1ccccc1)C1NC(=O)c2c(sc3c2CCCC3)N1", "note": "(centres undefined)", "Potency": "20.6 µM (active)"},
      {"smiles": "CC1CCN(C(=S)c2cccc([N+](=O)[O-])c2)CC1", "activity, positive = re-replication": "-2.27% (inactive)"},
      {"smiles": "CCCn1c(N)c(C(=O)CSc2nnc3n2CCCCC3)c(=O)[nH]c1=O", "activity, positive = re-replication": "-8.17% (inactive)"},
      {"smiles": "Cc1c(NC(=O)C(C)OC(=O)c2ccccc2O)c(=O)n(-c2ccccc2)n1C", "note": "(centres undefined)", "activity, positive = re-replication": "-8.76% (inactive)"},
      {"smiles": "CC1(c2ccccc2)NC(=O)N(CC(=O)N2CC(=O)Nc3ccccc32)C1=O", "note": "(centres undefined)", "activity, positive = re-replication": "0.732% (inactive)"},
      {"smiles": "CC1(C)CC(=O)C=C(c2ccc(Cl)c(C(F)(F)F)c2)C1", "activity, positive = re-replication": "84.6% (inactive)"},
      {"smiles": "O=C1c2ccccc2C2=Nc3ccccc3SC(c3ccccc3F)C12", "note": "(centres undefined)", "Potency": "6.51 µM (active)"},
      {"smiles": "C=CC1=C(C(=O)O)N2C(=O)[C@@H](NC(=O)/C(=N\\OCC(=O)O)c3csc(N)n3)[C@H]2SC1", "activity, positive = re-replication": "0.954% (inactive)"},
      {"smiles": "O=S(=O)(Cc1ccc(Cl)cc1Cl)c1ccc(Cl)cc1", "Potency": "0.651 µM (active)"},
      {"smiles": "CCC(C)C1(C2CCCC2)NC(=O)NC1=O", "note": "(centres undefined)", "activity, positive = re-replication": "-0.499% (inactive)"},
      {"smiles": "O=c1oc2ccccc2c(=O)c2ccccc12", "activity, positive = re-replication": "-30.5% (inactive)"},
      {"smiles": "O=[N+]([O-])c1cccc(C=NN=Cc2ccccc2O)c1", "activity, positive = re-replication": "10.8% (inactive)"},
      {"smiles": "C=CCn1c(SCC(=O)NCC2CCCO2)nc2sc(C)c(C)c2c1=O", "note": "(centres undefined)", "activity, positive = re-replication": "0.828% (inactive)"},
      {"smiles": "CCOc1cccc(-n2nnnc2-c2ccc(OC)cc2)c1", "Potency": "6.51 µM (active)"},
      {"smiles": "CCc1nc2sc(C(=O)O)c(N)c2c2c1CCCC2", "activity, positive = re-replication": "12% (inactive)"},
      {"smiles": "CCCOc1ccc(C(=O)C(CCC(CNCC)C(=O)c2ccc(OCCC)cc2)CNCC)cc1", "note": "(centres undefined)", "Potency": "25.9 µM (active)"},
      {"smiles": "O=C(NCCc1ccc(F)cc1)c1ccc(S(=O)(=O)N2CCCCC2)cc1", "activity, positive = re-replication": "11.5% (inactive)"}
    ]}
  ]
}
